According to PubChem BioAssay AID1159580 (chemical genetic matrix, 2015):
The whole screen tested about 5,500 compounds, of which about 2,000 (36%) were called active. Another 18% or so got no clear call; they are omitted. Rule as the data show it: active = normalized growth mostly below about 0.91 (no sharp cut-off); inconclusive = no clear call, values can overlap the other calls; inactive = mostly above about 0.92. The list shows a part of the results.

Experiment: chemical genetic growth profiling, strain panel (AID 1159580);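 also: tested at 20 µM; growth read once vehicle control cultures reached saturation at 30 °C; 1 = growth at the plate median or of vehicle wells; lower values mean less growth of the strain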
Settings: growth OD

Measured: normalized growth

CCCCC/C=C\C/C=C\C/C=C\C/C=C\CCCC(=O)O
inactive: S. cerevisiae deletion strains, locus YJR043C, strain POL32, hits give low values 0.975 | S. cerevisiae deletion strains, locus YJR075W, strain HOC1, hits give low values 0.968 | S. cerevisiae deletion strains, locus YKL009W, strain mrt4, hits give low values 0.982 | S. cerevisiae deletion strains, locus YKL068W, hits give low values 0.973 | S. cerevisiae deletion strains, locus YKL085W, strain MDH1 (second series), hits give low values 0.958 | S. cerevisiae deletion strains, locus YKL085W, strain MDH1, hits give low values 0.958 | S. cerevisiae deletion strains, locus YKL160W, strain elf1, hits give low values 0.98 | S. cerevisiae deletion strains, locus YKL190W, strain CNB1, hits give low values 0.987 | S. cerevisiae deletion strains, locus YKR026C, strain gcn3, hits give low values 0.944 | S. cerevisiae deletion strains, locus YKR091W, strain srl3, hits give low values 0.967 | S. cerevisiae deletion strains, locus YLL001W, strain dnm1, hits give low values 0.96 | S. cerevisiae deletion strains, locus YLL026W, hits give low values 0.976 | S. cerevisiae deletion strains, locus YLL041C, strain sdh2, hits give low values 0.975 | S. cerevisiae deletion strains, locus YLR027C, strain aat2, hits give low values 0.978 | S. cerevisiae deletion strains, locus YLR039C, strain RIC1, hits give low values 0.686 | S. cerevisiae deletion strains, locus YLR058C, strain SHM2, hits give low values 0.972 | S. cerevisiae deletion strains, locus YLR102C, strain apc9, hits give low values 0.971 | S. cerevisiae deletion strains, locus YLR221C, strain rsa3, hits give low values 0.972 | S. cerevisiae deletion strains, locus YLR258W, strain gsy2, hits give low values 0.966 | S. cerevisiae deletion strains, locus YLR262C, strain YPT6, hits give low values 0.719 | S. cerevisiae deletion strains, locus YLR268W, strain sec22, hits give low values 1.01 | S. cerevisiae deletion strains, locus YLR320W, strain mms22, hits give low values 0.884 | S. cerevisiae deletion strains, locus YLR330W, strain CHS5, hits give low values 0.984 | S. cerevisiae deletion strains, locus YLR342W, strain FKS1 (second series), hits give low values 0.942 | S. cerevisiae deletion strains, locus YLR342W, strain FKS1, hits give low values 0.969 | S. cerevisiae deletion strains, locus YLR357W, strain rsc2, hits give low values 0.935 | S. cerevisiae deletion strains, locus YLR370C, strain arc18, hits give low values 0.964 | S. cerevisiae deletion strains, locus YLR371W, strain rom2, hits give low values 0.975 | S. cerevisiae deletion strains, locus YLR384C, strain iki3, hits give low values 0.982 | S. cerevisiae deletion strains, locus YLR418C, strain cdc73, hits give low values 0.953 | S. cerevisiae deletion strains, locus YML016C, strain PPZ1, hits give low values 1 | S. cerevisiae deletion strains, locus YML032C, strain rad52, hits give low values 0.967 | S. cerevisiae deletion strains, locus YML120C, strain ndi1, hits give low values 0.986 | S. cerevisiae deletion strains, locus YML124C, strain tub3, hits give low values 0.983 | S. cerevisiae deletion strains, locus YMR058W, strain fet3, hits give low values 0.919 | S. cerevisiae deletion strains, locus YMR078C, strain ctf18, hits give low values 0.964 | S. cerevisiae deletion strains, locus YMR125W, strain sto1, hits give low values 0.977 | S. cerevisiae deletion strains, locus YMR129W, hits give low values 0.977 | S. cerevisiae deletion strains, locus YMR205C, strain PFK2, hits give low values 0.919 | S. cerevisiae deletion strains, locus YMR223W, strain ubp8, hits give low values 0.953 | S. cerevisiae deletion strains, locus YMR231W, strain pep5, hits give low values 0.974 | S. cerevisiae deletion strains, locus YMR263W, strain SAP30, hits give low values 1 | S. cerevisiae deletion strains, locus YMR307W, strain GAS1, hits give low values 0.966 | S. cerevisiae deletion strains, locus YNL067W, strain RPL9B, hits give low values 0.987 | S. cerevisiae deletion strains, locus YNL128W, strain TEP1, hits give low values 0.995 | S. cerevisiae deletion strains, locus YNL153C, strain GIM3, hits give low values 1 | S. cerevisiae deletion strains, locus YNL209W, strain ssb2, hits give low values 0.983 | S. cerevisiae deletion strains, locus YNL233W, strain BNI4, hits give low values 0.981 | S. cerevisiae deletion strains, locus YNL248C, strain rpa49, hits give low values 0.972 | S. cerevisiae deletion strains, locus YNL250W, strain rad50, hits give low values 0.924 | S. cerevisiae deletion strains, locus YNL271C, strain bni1, hits give low values 0.973 | S. cerevisiae deletion strains, locus YNL298W, strain CLA4, hits give low values 0.956 | S. cerevisiae deletion strains, locus YNL322C, strain KRE1 (second series), hits give low values 0.996 | S. cerevisiae deletion strains, locus YNL322C, strain KRE1, hits give low values 0.986 | S. cerevisiae deletion strains, locus YNR049C, strain mso1, hits give low values 0.971 | S. cerevisiae deletion strains, locus YNR052C, strain pop2, hits give low values 0.977 | S. cerevisiae deletion strains, locus YOL006C, strain TOP1, hits give low values 0.836 | S. cerevisiae deletion strains, locus YOL012C, strain htz1 0.8 | S. cerevisiae deletion strains, locus YOL147C, strain pex11, hits give low values 0.987 | S. cerevisiae deletion strains, locus YOR001W, strain rrp6, hits give low values 0.971 | S. cerevisiae deletion strains, locus YOR061W, strain CKA2, hits give low values 0.986 | S. cerevisiae deletion strains, locus YOR069W, strain VPS5, hits give low values 0.99 | S. cerevisiae deletion strains, locus YOR070C, strain gyp1, hits give low values 0.98 | S. cerevisiae deletion strains, locus YOR080W, strain dia2, hits give low values 0.97 | S. cerevisiae deletion strains, locus YOR083W, strain WHI5, hits give low values 0.996 | S. cerevisiae deletion strains, locus YOR106W, strain vam3, hits give low values 0.978 | S. cerevisiae deletion strains, locus YOR136W, strain idh2, hits give low values 0.965 | S. cerevisiae deletion strains, locus YOR144C, strain elg1, hits give low values 0.986 | S. cerevisiae deletion strains, locus YOR184W, strain ser1, hits give low values 0.895 | S. cerevisiae deletion strains, locus YOR265W, strain rbl2, hits give low values 0.978 | S. cerevisiae deletion strains, locus YOR270C, strain vph1, hits give low values 0.924 | S. cerevisiae deletion strains, locus YOR290C, strain snf2, hits give low values 0.89 | S. cerevisiae deletion strains, locus YOR316C, strain cot1, hits give low values 0.982 | S. cerevisiae deletion strains, locus YPL051W, strain arl3, hits give low values 0.985 | S. cerevisiae deletion strains, locus YPL055C, strain LGE1, hits give low values 0.972 | S. cerevisiae deletion strains, locus YPL078C, strain atp4, hits give low values 0.967 | S. cerevisiae deletion strains, locus YPL106C, strain sse1, hits give low values 0.931 | S. cerevisiae deletion strains, locus YPL240C, strain hsp82, hits give low values 0.978 | S. cerevisiae deletion strains, locus YPL241C, strain CIN2, hits give low values 0.986 | S. cerevisiae deletion strains, locus YPR119W, strain clb2, hits give low values 0.969 | S. cerevisiae deletion strains, locus YPR141C, strain kar3, hits give low values 0.975 | S. cerevisiae deletion strains, locus YPR163C, strain tif3, hits give low values 0.965 | S. cerevisiae deletion strains, locus YPR167C, strain met16, hits give low values 0.986 | S. cerevisiae deletion strains, strain wtn01, hits give low values 0.972 | S. cerevisiae strains, strain wild type, hits give low values 0.976
active: S. cerevisiae deletion strains, locus YKR001C, strain vps1, hits give low values 0.857 | S. cerevisiae deletion strains, locus YLR262C, strain YPT6 (second series), hits give low values 0.856 | S. cerevisiae deletion strains, locus YNL071W, strain lat1, hits give low values 0.857 | S. cerevisiae deletion strains, locus YNL307C, strain MCK1, hits give low values 0.733
